Data published in PubChem BioAssay (NCATS).
Results filed as inconclusive are left out. Calls of active or inactive are those of the source. Unless noted, the call rests on the fitted dose curve; in most records, active means well fitted curve in the direction sought with a large enough effect; inconclusive means small, poorly fitted or top-dose-only effect, or another doubt; inactive means no such curve, though single readings can be large; an effect the other way counts as inactive or inconclusive.

Columns and labels:
[1] = Cellular Toxicity (caspase-3) HepG2 (AID 654);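 further: cells exposed to compound for 16 hours before reading; 0% = DMSO alone and 100% = caspase signal from 100 µM tamoxifen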
Procedure, shortened: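 qHTS, HepG2, 1500 cells/well, complete medium; cpd 16 h 37 °C; Caspase-Glo 3/7, 20 min RT; lum. Norm: DMSO vs 100 uM tamoxifen; AC50 Hill fit.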

[2] = Cellular Toxicity (caspase-3) Jurkat (AID 655);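 further: cells exposed to compound for 16 h at 37 °C before reading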
Procedure, shortened: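 Jurkat cells (5000/well) in complete medium exposed 16 h at 37 C; caspase-3/7 activity read by Caspase-Glo luminescence after 20 min at room temperature. Normalized to DMSO and 100 uM tamoxifen; AC50 from Hill fits.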

[3] = Cellular Toxicity (caspase-3) HUV-EC-C (AID 656);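 further: 0% = DMSO basal and 100% = 100 µM tamoxifen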
Procedure, shortened: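 HUV-EC-C cells (1000/well) in complete medium, compound-treated 16 h at 37 °C; caspase-3/7 activity read by Caspase-Glo 3/7 luminescence. Normalized to DMSO (basal) and 100 uM tamoxifen (100%); AC50 from Hill-equation concentration-response fits.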

[4] = Cellular Toxicity (caspase-3) SHSY5Y (AID 657)
Procedure, shortened: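 SH-SY5Y human neuroblastoma cells, 1500/well, exposed to compound for 16 hours at 37 °C in complete medium. Caspase-3/7 activity read by Caspase-Glo luminescence after 1 hr at room temperature, normalized to DMSO and 10 uM staurosporine; AC50 from Hill fit.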

[5] = Cellular Toxicity (caspase-3) BJ (AID 658);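 further: 0% = DMSO basal and 100% = 10 µM staurosporine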
Procedure, shortened: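 Readout: Caspase-Glo 3/7 luminescence increase in BJ cells after 16 hr treatment at 37 °C. Staurosporine and tamoxifen served as positive controls; AC50 values came from Hill modelling of data normalized to DMSO and 10 uM staurosporine.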

[6] = Cellular Toxicity (caspase-3) MRC-5 (AID 659);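 further: 0% = DMSO basal and 100% = 10 µM staurosporine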
Procedure, shortened: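 Concentration-dependent caspase 3/7 activation is measured in human normal lung fibroblasts (MRC-5) following 16-hour treatment. AC50 values come from standard Hill-equation modeling of luminescence normalized to DMSO and 10 uM staurosporine.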

[7] = Cellular Toxicity (caspase-3) Mesangial (AID 660);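 further: cells exposed to compound for 16 h before the caspase read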
Procedure, shortened: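 Concentration-response qHTS: compound-induced rise in caspase 3/7 luminescence in human mesangial cells after 16 h, normalized to DMSO and 100 uM tamoxifen controls.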

[8] = Cellular Toxicity (caspase-3) SK-N-SH (AID 661);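 further: 0% = DMSO basal and 100% = 10 µM staurosporine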
Procedure, shortened: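 Caspase 3/7 activation is measured as a luminescence increase from aminoluciferin released by substrate cleavage in SK-N-SH cells after 16 hr compound treatment; values are AC50 from concentration-response curves.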

[9] = Cellular Toxicity (caspase-3) H-4-II-E (AID 663);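 further: cells exposed to compound for 16 hr before readout; 0% = DMSO basal and 100% = 100 µM tamoxifen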
Procedure, shortened: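 Apoptosis induction is scored as increased luminescence from caspase 3/7 substrate cleavage in rat hepatoma H-4-II-E cells exposed to compound for 16 hr. Activity is scaled between DMSO and 100 uM tamoxifen.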

[10] = Cellular Toxicity (caspase-3) Hek293 (AID 664);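 further: cells exposed to compound for 16 h at 37 °C before readout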
Procedure, shortened: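 Activation of caspase-3/7 is measured as increased luminescence from cleaved peptide-aminoluciferin substrate in HEK293 cells treated 16 hours at 37 °C. AC50 values come from Hill-equation fits of concentration-response data.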

[11] = Cellular Toxicity (caspase-3) NIH 3T3 (AID 666);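 further: caspase signal read after 16 h compound exposure; 0% = DMSO basal and 100% = 100 µM tamoxifen stimulation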
Procedure, shortened: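 Concentration-response qHTS in NIH 3T3 mouse fibroblasts scores caspase-3/7 activation as rising luminescence after 16 hr compound exposure. Signals are scaled between DMSO-only and 100 uM tamoxifen.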

[12] = Cellular Toxicity (caspase-3) Renal Proximal Tubule (AID 667);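 further: cells exposed to compound for 16 hours at 37 °C before detection; 0% = DMSO basal and 100% = 10 µM staurosporine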
Procedure, shortened: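 Freshly isolated primary rat kidney proximal tubule cells, 1000/well, treated 16 hr at 37 °C, then Caspase-Glo 3/7 luminescence after 1 hr. Normalized to DMSO and 10 uM staurosporine; AC50 from Hill fit.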

[13] = target: Cytochrome P450 3A4 (Homo sapiens) (UniProt P08684); assay: qHTS Assay for Inhibitors and Substrates of Cytochrome P450 3A4 (AID 884); further: series mostly up to about 57 µM; on the % scale 0 is the no-effect control and ±100 the full control effect; nearly all actives have a fitted effect of over 50% in size
Chain of Cytochrome P450 3A4 (Homo sapiens) (P08684 whole entry, looked up): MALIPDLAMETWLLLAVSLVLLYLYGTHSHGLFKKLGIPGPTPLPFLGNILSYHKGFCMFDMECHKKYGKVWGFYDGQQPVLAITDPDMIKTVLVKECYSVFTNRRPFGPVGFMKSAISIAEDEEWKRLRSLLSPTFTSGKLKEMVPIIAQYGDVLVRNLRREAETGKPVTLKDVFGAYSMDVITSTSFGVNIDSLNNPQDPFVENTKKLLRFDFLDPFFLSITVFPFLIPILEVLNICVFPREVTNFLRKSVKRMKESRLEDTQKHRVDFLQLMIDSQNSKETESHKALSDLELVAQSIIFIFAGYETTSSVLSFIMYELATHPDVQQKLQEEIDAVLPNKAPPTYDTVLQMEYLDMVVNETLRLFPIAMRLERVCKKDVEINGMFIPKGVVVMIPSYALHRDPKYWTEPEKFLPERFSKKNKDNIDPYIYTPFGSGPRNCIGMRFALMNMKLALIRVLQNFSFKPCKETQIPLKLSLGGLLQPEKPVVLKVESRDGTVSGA
Procedure, shortened: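 20 nM human CYP3A4 with 25 uM Luciferin-PPXE (at KM) in 200 mM KPO4, preincubated 10 min with compound; NADPH regeneration started a 60 min RT reaction. Luciferin detected by luminescence, normalized to 57 uM ketoconazole as full inhibition.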

[14] = target: Guanine nucleotide-binding protein G(i) subunit alpha-1 (Homo sapiens) (UniProt P63096); assay: qHTS Assay for Inhibitors of RGS12 GoLoco Motif Activity (Green Fluorophore) (AID 879);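 further: 0% = labeled peptide with Gαi1 and full inhibition = labeled peptide alone without protein; negative values mean loss of peptide binding seen as reduced polarization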
Chain of Guanine nucleotide-binding protein G(i) subunit alpha-1 (Homo sapiens) (P63096 whole entry, looked up): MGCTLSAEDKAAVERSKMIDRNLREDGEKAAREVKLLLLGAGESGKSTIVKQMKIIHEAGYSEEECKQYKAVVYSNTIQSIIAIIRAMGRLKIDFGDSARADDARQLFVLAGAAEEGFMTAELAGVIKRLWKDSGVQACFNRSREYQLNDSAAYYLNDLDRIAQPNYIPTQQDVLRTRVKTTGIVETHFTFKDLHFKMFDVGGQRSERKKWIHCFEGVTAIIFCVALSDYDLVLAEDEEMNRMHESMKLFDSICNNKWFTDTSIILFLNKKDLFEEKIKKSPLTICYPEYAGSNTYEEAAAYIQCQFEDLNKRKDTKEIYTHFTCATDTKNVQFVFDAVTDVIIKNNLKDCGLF
Procedure, shortened: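 Fluorescence polarization assay: 50 nM Gαi1 with 10 nM FITC-labeled RGS12 GoLoco peptide in 10 mM Tris pH 7.5, 150 mM NaCl, 0.1 mM GDP, 0.05% NP40, 10 min at room temperature with compound.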

[15] = target: Cytochrome P450 2C9 (Homo sapiens) (UniProt P11712); assay: qHTS Assay for Inhibitors and Substrates of Cytochrome P450 2C9 (AID 883); further: potency means the concentration at half of the fitted maximal effect; nearly all actives have a fitted effect of over 60% in size
Chain of Cytochrome P450 2C9 (Homo sapiens) (P11712 whole entry, looked up): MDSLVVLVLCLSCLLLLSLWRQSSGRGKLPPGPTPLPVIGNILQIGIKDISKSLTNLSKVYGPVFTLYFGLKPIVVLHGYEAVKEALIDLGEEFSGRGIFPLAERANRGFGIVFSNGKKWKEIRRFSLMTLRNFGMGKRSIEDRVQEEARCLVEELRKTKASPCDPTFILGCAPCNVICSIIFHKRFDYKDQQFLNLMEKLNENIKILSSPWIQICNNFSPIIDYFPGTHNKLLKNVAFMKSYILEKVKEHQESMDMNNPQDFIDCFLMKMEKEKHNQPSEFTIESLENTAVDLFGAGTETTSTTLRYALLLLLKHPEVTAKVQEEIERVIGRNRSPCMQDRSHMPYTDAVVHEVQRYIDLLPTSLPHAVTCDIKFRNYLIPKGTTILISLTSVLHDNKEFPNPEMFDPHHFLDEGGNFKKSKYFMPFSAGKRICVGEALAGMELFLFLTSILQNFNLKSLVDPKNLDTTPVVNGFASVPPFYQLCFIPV
Procedure, shortened: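 Inhibition of CYP2C9 is scored as loss of luminescence, with 57uM sulphaphenazole defining 100% inhibition. Substrate Luciferin-H is used at 100uM, equal to its KM; enzyme at 10nM in 25mM KPO4, 60 min at 37C with NADPH regeneration.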

[16] = qHTS Assay for Identification of Small Molecule Agonists for Hypoxia Response Element Signaling Pathway (AID 914; active means well fitted activation curve with a large enough effect in the signal ratio, with a control signal flat, not every such curve was filed as active; the % refers to the signal ratio; further: % of control where 0% means no effect); conditions: ME-180 (cervical carcinoma) HRE-bla reporter, beta-lactamase ratio, CoCl2, 17 h; active compounds read high
Procedure, shortened: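 AC50 values come from titration-series %Activity, taken as the 460/530nm ratio of CCF4 fluorescence (excitation 405nm). CellSensor HRE-bla ME-180 cells were treated 17 hours at 37 C with compound plus an EC50 level of CoCl2.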

[17] = Confirmation and Secondary Assay for Modulators of Hemoglobin Beta Chain Splicing at IVS2 654 locus (AID 910);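 further: HeLa cells stably carrying EGFP split by mutant beta-globin IVS2-654 intron; per-well total GFP intensity by laser scanning cytometry after 2-day treatment; % of control where 0% means no effect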
Procedure, shortened: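 Readout: per-well total peak green fluorescence (488 nm ex, 500–520 nm em) from objects 5–250 µm, reflecting correct splicing of an EGFP-654 reporter. Compounds were applied for 2 days at 37 °C to overnight-plated HeLa EGFP-654 cells; controls were DMSO and 500 nM IVS2-654 PNA.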

[18] = target: Cytochrome P450 3A4 (Homo sapiens) (UniProt P08684); assay: qHTS Assay for Activators of Cytochrome P450 3A4 (AID 885); further: nearly all actives have a fitted effect of over 65% in size
Procedure, shortened: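 Human CYP3A4 (20 nM) with Luciferin-PPXE at 25 uM (its KM) in 200 mM KPO4; 10 min compound preincubation, then NADPH regeneration and 60 min reaction at RT. Luciferin read by luminescence; normalized to 57 uM ketoconazole full inhibition.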

C=CCNC(N)=S
inactive: outcome [1] | outcome [2] | outcome [3] | outcome [4] | outcome [5] | outcome [6] | outcome [7] | outcome [8] | outcome [9] | outcome [10] | outcome [11] | outcome [12] | outcome [13]

NC(=O)CC[C@@H](N)C(=O)O
inactive: outcome [14]

O=C(c1ccccc1)C(O)c1ccccc1 (centres undefined)
inactive: outcome [1] | outcome [2] | outcome [3] | outcome [4] | outcome [5] | outcome [6] | outcome [7] | outcome [8] | outcome [9] | outcome [10] | outcome [11] | outcome [12] | outcome [13]

O=C(O)COC(=O)Cc1ccccc1Nc1c(Cl)cccc1Cl
active: Potency [15] 1.58 µM
inactive: activation [16] -4.27%

CCCCOC(=O)c1ccc(N)cc1
inactive: outcome [1] | outcome [2] | outcome [3] | outcome [4] | outcome [5] | outcome [6] | outcome [7] | outcome [8] | outcome [9] | outcome [10] | outcome [11] | outcome [12] | outcome [17]

O=C1C(c2[nH]c3ccccc3c2O)=Nc2ccccc21
inactive: outcome [1] | outcome [2] | outcome [3] | outcome [4] | outcome [5] | outcome [6] | outcome [7] | outcome [8] | outcome [9] | outcome [10] | outcome [11] | outcome [12] | outcome [13]

CC(=O)NS(=O)(=O)c1ccc(N)cc1
inactive: outcome [1] | outcome [2] | outcome [3] | outcome [4] | outcome [5] | outcome [6] | outcome [7] | outcome [8] | outcome [9] | outcome [10] | outcome [11] | outcome [12] | outcome [17]

NC(=O)NC1NC(=O)NC1=O (centres undefined)
inactive: outcome [13] | outcome [17]

Cc1cccc(Nc2ccccc2C(=O)O)c1C
inactive: outcome [13] | outcome [17]
active: Potency [15] 7.94 µM

CCCCCCCC(=O)OCC(COC(=O)CCCCCCC)OC(=O)CCCCCCC
inactive: outcome [1] | outcome [2] | outcome [3] | outcome [4] | outcome [5] | outcome [6] | outcome [7] | outcome [8] | outcome [9] | outcome [10] | outcome [11] | outcome [12] | outcome [13]

C[n+]1ccccc1/C=N/O
inactive: outcome [13] | outcome [17]

CCCCCC(N)=O
inactive: outcome [1] | outcome [2] | outcome [3] | outcome [4] | outcome [5] | outcome [6] | outcome [7] | outcome [8] | outcome [9] | outcome [10] | outcome [11] | outcome [12] | outcome [13]

CC1CC(OC(=O)c2ccccc2O)CC(C)(C)C1 (centres undefined)
inactive: outcome [1] | outcome [2] | outcome [3] | outcome [4] | outcome [5] | outcome [6] | outcome [7] | outcome [8] | outcome [9] | outcome [10] | outcome [11] | outcome [12] | outcome [17]

CN1C(C)(C)CCCC1(C)C
inactive: outcome [14] | outcome [17]

Cc1cc(=O)[nH]c(=S)[nH]1
inactive: outcome [1] | outcome [2] | outcome [3] | outcome [4] | outcome [5] | outcome [6] | outcome [7] | outcome [8] | outcome [9] | outcome [10] | outcome [11] | outcome [12] | outcome [13] | outcome [17]

CC(=O)Nc1ccc(C(=O)O)cc1
inactive: outcome [1] | outcome [2] | outcome [3] | outcome [4] | outcome [5] | outcome [6] | outcome [7] | outcome [8] | outcome [9] | outcome [10] | outcome [11] | outcome [12] | outcome [13]

Cn1c(=O)c2c(ncn2CCO)n(C)c1=O
inactive: outcome [13] | outcome [17]

O=C(O)c1cc(=O)c2ccccc2o1
inactive: outcome [13] | outcome [17]

O=C(O)c1ccccc1C(=O)Nc1ccc(S(=O)(=O)Nc2nccs2)cc1
inactive: outcome [13] | outcome [18] | outcome [17]

FC(F)(F)C(Cl)Br (centres undefined)
inactive: outcome [1] | outcome [2] | outcome [3] | outcome [4] | outcome [5] | outcome [6] | outcome [7] | outcome [8] | outcome [9] | outcome [10] | outcome [11] | outcome [12] | outcome [13]

Cc1cc(C)nc(NS(=O)(=O)c2ccc(N)cc2)n1
inactive: outcome [1] | outcome [2] | outcome [3] | outcome [4] | outcome [5] | outcome [6] | outcome [7] | outcome [8] | outcome [9] | outcome [10] | outcome [11] | outcome [12] | outcome [18] | outcome [17] | activation [16] -4.03%

CC(=O)NCc1c(I)c(NC(C)=O)c(I)c(C(=O)O)c1I
inactive: outcome [13] | outcome [17]

O=C1c2cccc(O)c2C(=O)c2c(O)cccc21
inactive: outcome [1] | outcome [2] | outcome [3] | outcome [4] | outcome [5] | outcome [6] | outcome [7] | outcome [8] | outcome [9] | outcome [10] | outcome [11] | outcome [12] | outcome [13] | outcome [17]
